Compounds with a hit are over-represented: about 3.4% of the library has one in this group of screens.
NTR1 agonist: agonists of human NTR1, primary screen, imaging, U2OS cells, beta-arrestin-GFP, high content; Neurotensin receptor type 1 (Homo sapiens), P30989; NTR1-U2OS beta-arrestin-GFP spot imaging, agonist mode; activation, % at 20 µM; 330,000 compounds, 0.17% hits; AID 493036, 2011;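 active = activation at or above 40% of the spot to cytoplasm intensity ratio, with at least 20 cells analyzed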;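 note: 0% = DMSO without peptide and 100% = 100 nM NTR1 peptide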
MEKK2 mut-MEK5: MEK5 binding signal on mutant MEKK2 PB1, primary screen, biochemical, multiplex bead flow cytometry, Alexa488-MEK5 | percent response, % at 10 µM | 290,000 compounds, 0.35% hits | Alexa488-MEK5 binding to MEKK2 mutant | AID 1530, 2009; in the data active = percent response above about 24%, passing the limit was not always enough
TMEM16A act: TMEM16A chloride channel activators or potentiators, primary screen, cell-based, HTS. Anoctamin-1 (Mus musculus), Q8BHY3. 340,000 compounds, 0.3% hits. B-score at 10 µM. HEK293 TMEM16A/YFP-H148Q/I152L, iodide quench fluorescence; hits give low values;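 active = fluorescence-ratio B-score plate-corrected deviation score at least 3 library SD below zero, with starting fluorescence score within 5 deviations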;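 note: channel opened by trigger with iodide after compound preincubation; score built on the fluorescence ratio of max minus min over baseline; more negative score means more quench and so TMEM16A activation or potentiation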
ANO1 block: TMEM16A chloride channel inhibitors, primary screen, cell-based, HTS. HEK293 TMEM16A/YFP iodide influx fluorescence, ionomycin. normalized B-score (activity score, 25-100; higher = stronger inhibition) at 10 µM. 310,000 compounds, 1.2% hits;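 active = ratio plate-corrected score three or more library SD toward inhibition, starting fluorescence score within five deviations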;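 note: score derived from kinetic fluorescence span divided by baseline fluorescence per well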
MEKK3 PB1 HTS: modulators of MEKK3-MEK5 PB1 binding, primary screen, biochemical, wildtype MEKK3, multiplex bead flow cytometry, Alexa488-MEK5 | Mitogen-activated protein kinase kinase kinase 3 (Homo sapiens), Q99759 | bead-based flow cytometry, Alexa488-MEK5 binding to MEKK3; actives lie on both sides; 0 = blocked by unlabeled MEK5, 100 = vehicle | binding response (% of control), % at 10 µM | 290,000 compounds, 1.4% hits;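 active = binding response more than 3 SD above or below the average of its plate-row segment, actives on both sides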;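 note: Alexa488 bead fluorescence after subtracting the streptavidin-only scavenger bead signal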
Target sequence (Q99759 whole entry, looked up): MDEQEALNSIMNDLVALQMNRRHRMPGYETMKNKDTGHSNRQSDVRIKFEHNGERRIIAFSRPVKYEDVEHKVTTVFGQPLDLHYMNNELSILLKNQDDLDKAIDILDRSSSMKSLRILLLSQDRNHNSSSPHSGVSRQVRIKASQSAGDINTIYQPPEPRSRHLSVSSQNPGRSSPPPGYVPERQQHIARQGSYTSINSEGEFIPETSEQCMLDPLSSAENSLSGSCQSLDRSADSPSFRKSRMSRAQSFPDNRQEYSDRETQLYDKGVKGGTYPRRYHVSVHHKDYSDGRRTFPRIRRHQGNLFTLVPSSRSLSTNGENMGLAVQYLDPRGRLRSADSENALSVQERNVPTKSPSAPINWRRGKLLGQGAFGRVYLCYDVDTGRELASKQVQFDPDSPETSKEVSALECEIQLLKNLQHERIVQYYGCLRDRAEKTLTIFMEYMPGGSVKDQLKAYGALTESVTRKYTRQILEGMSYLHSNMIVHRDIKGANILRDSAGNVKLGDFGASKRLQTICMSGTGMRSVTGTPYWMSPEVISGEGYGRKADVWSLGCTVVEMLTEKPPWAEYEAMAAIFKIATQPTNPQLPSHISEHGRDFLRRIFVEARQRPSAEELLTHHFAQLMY
MEKK2 WT-MEK5: modulators of MEK5 binding to wildtype MEKK2, primary screen, biochemical, multiplex bead flow cytometry, Alexa488-MEK5; Mitogen-activated protein kinase kinase kinase 2 (Homo sapiens), Q9Y2U5; Alexa488-MEK5 binding to MEKK2 WT; actives lie on both sides; binding response (% of control), % at 10 µM; 290,000 compounds, 1.1% hits; in the data active = binding response below about 67% or above about 130%
* hit, by the source's call; i = inactive; . = no result shown; [ ] = remark or other dose.

SMILES | NTR1 agonist | MEKK2 mut-MEK5 | TMEM16A act | ANO1 block | MEKK3 PB1 HTS | MEKK2 WT-MEK5
CCS(=O)(=O)c1nc(S(=O)(=O)c2ccc(Cl)cc2)c(N2CCOCC2)s1 | 0 | 3 | i | i | 101 | 101
Cc1cc2cc(CNC(=O)c3ccc4c(c3)OCO4)ccc2[nH]1 | 1 | -5 | i | i | 84 | -9.0*
CC(OC(=O)CN1C(=O)C2C3C=CC(C4CC34)C2C1=O)C(=O)c1ccccc1 (centres undefined) | 0 | 15 | i | i | 103 | 105
CCN1CCN(c2ccccc2NC(=O)c2ccc(-n3cccn3)cc2)CC1 | -2 | . | i | . | . | .
CCN(CC)c1ccc(/C=C(\C#N)c2nc(-c3cccs3)c(NC(C)=O)s2)cc1 | . | 517* | . | . | 104 | 290*
CCC(C)N(C(=O)CN1C(=O)NC2(CCc3ccccc32)C1=O)C1CCS(=O)(=O)C1 (centres undefined) | 0 | . | i | . | . | .
Cc1ccc(CN/C=C/C(=O)c2ccc(Br)cc2)cc1 | 4 | 4 | i | 100* | 100 | 102
Cc1ccc(S(=O)(=O)C2(C(=O)N3CCCC(C)C3)CC2)cc1 (centres undefined) | 0 | 0 | i | 25* | 94 | 101
O=C(Nc1ccc(Oc2ccc(Cl)cc2)c(Cl)c1)c1cc(I)cc(I)c1O | 1 | 3 | -5.9* | 100* | 99 | 100
Cc1ccc(-c2cc(C(F)(F)F)n3ncc(C(=O)O)c3n2)cc1 | . | 7 | i | . | 100 | 95
CC(OC(=O)c1ccccc1NS(=O)(=O)c1cccc(C(F)(F)F)c1)C(=O)N(C)Cc1ccccc1 (centres undefined) | 0 | 22 | i | 100* | 109 | 110
Cc1ccc(S(=O)(=O)NC(c2ccccc2)C(C)C(=O)n2nc(C)cc2C)cc1 (centres undefined) | 1 | 1 | i | i | 105 | 105
CCc1ccc2c(COC(=O)c3n[nH]c4ccccc34)cc(=O)oc2c1 | 9 | 2 | i | 100* | 113 | 106
CCOC(=O)c1c(NC(=O)C(NCCN(C)C)c2ccccc2)sc2c1CCCC2 (centres undefined) | 8 | 43* | i | i | 109 | 171*
O=[N+]([O-])c1ccc(NC(=S)N2CCc3ccccc32)cc1 | 1 | 3 | i | 100* | 102 | 102
N#CCCn1nc(-c2ccc(Br)cc2)cc1Nc1ccccc1NC(=O)C(F)(F)F | 8 | -1 | i | 100* | 99 | 102
Cc1c(-c2ccc(Cl)cc2)[n+](=O)c2c(n1[O-])CCCC2 | 0 | -1 | i | i | 104 | 102
Cc1cccc(N2CCN(C(=O)c3ccc(NC(=O)C4CCCO4)cc3)CC2C)c1 (centres undefined) | -2 | -17 | i | i | 0.0*[inhibitor] | -1.0*[inhibitor]
CCN(CC)S(=O)(=O)c1cc(C(=O)OCC(=O)Nc2c(F)cccc2F)ccc1F | 2 | -1 | i | i | 95 | 93
Cc1ccc(OCC(O)CNC2CCCC2)c(C)c1 (centres undefined) | 3 | 2 | i | i | 103 | 109
CCC(=O)N1CCN(c2ccc(NC(=O)c3cc4ccccc4o3)cc2Cl)CC1 | 37 | . | i | 100* | . | .
Cc1cccc(S(=O)(=O)c2c(C)cc(C)[nH]c2=O)c1 | 0 | 0 | i | i | 100 | 104
COc1ccc(CNC(=O)c2cc(C)nc3ccccc23)cc1OC | 1 | -9 | -5.6* | i | 83 | 81
COc1ccc(C(=O)Cn2nnc(-c3ccccc3NC(=O)c3ccco3)n2)cc1 | 7 | 0 | -11* | i | 101 | 98
COc1ccccc1OCCCCOc1ccccc1F | 0 | . | i | i | . | .
CCC(=O)NC(c1ccc([N+](=O)[O-])cc1)c1c(O)ccc2ccccc12 (centres undefined) | 2 | -2 | i | i | 99 | 97
Cc1nn(-c2ccccc2)c2sc(C(=O)OC3CCOC3=O)cc12 (centres undefined) | 2 | . | i | i | . | .
